# Experimental data published in PubChem BioAssay AID686978 (National Center for Advancing Translational Sciences (NCATS), 2013).
# Among all 420,000 compounds or so, about 64,000 (15%) were called active. About 27% were inconclusive and are not listed. Calls follow the shape of the dose curve; as a rule, active = well fitted inhibition curve with a large enough effect; inconclusive = small, poorly fitted or top-dose-only effect; inactive = flat fitted curve, though single readings scatter. Only a sample is shown. A call without a number means that no potency is given here.
# Assay: qHTS for Inhibitors of human tyrosyl-DNA phosphodiesterase 1 (TDP1): qHTS in cells in absence of CPT; also: nearly all actives have a fitted effect of over 55% in size
# Conditions: DT40 Tdp1-/- hTDP1 cells, no CPT, ATP luminescence, 48 h; activity change, negative = growth inhibition: at 46.2 µM (top of the series)
# Method in brief: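 A cellular qHTS used chicken DT40 cells lacking endogenous Tdp1 but carrying stably transfected human TDP1. Compounds were applied without camptothecin, and cell growth kinetics were judged by ATP-dependent luminescence after ≥48 hr.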
# Potency is read from the fitted curve at half-maximal effect.
row,SMILES,Potency
1,Cc1nc(C(F)(F)F)ccc1C(=O)N1CCC1(C)C(=O)NS(=O)(=O)c1ccccc1Cl (centres undefined),inactive
2,CC(=O)NC(=S)Nc1ccc(NC(=S)NC(=O)c2ccc([N+](=O)[O-])cc2)cc1,inactive
3,COc1cccc(Nc2ncc3ncc(=O)n(C4CC4)c3n2)c1,11.6 µM (active)
4,O=C(CS(=O)(=O)c1ccc(C(F)(F)F)cn1)NNC(=O)c1ccccc1,inactive
5,CC(C)(C)c1ccc(Oc2ccc(N)cc2)cc1,inactive
6,CCN([C@H](CO)C(C)C)S(=O)(=O)c1ccccc1Br,inactive
7,CCCCc1nc2ccc(F)cc2cc1C,inactive
8,Cc1cc(Br)ccc1SCC(=O)OCC(=O)NCc1ccc2c(c1)OCO2,inactive
9,Cc1cccc(N2CC(C(=O)Nc3ccccc3N3CCCC3)CC2=O)c1C (centres undefined),inactive
10,CC(=O)NN=C(C)c1ccc(NC(=O)C2CC2)cc1,inactive
11,Cc1nnc(SCC(=O)NC2CCCC2)s1,inactive
12,Fc1ccc(-c2ccc(-c3nn4c(-c5ccco5)nnc4s3)o2)cc1,inactive
13,CCc1cccc(OC2OC(CO)C(O)C(O)C2NC(C)=O)c1 (centres undefined),inactive
14,CCCc1nc(N2CCN(C)CC2)c2sc(=S)n(-c3ccccc3)c2n1,16.4 µM (active)
15,COCc1c(C(=O)N/N=C\c2cccnc2)nnn1-c1nonc1N,inactive
16,CCS(=O)(=O)N1Cc2ccccc2CC1C(=O)Nc1ccc(OC)cc1OC (centres undefined),inactive
17,O=C(c1cnccn1)N1CCC[C@@]2(CCN(Cc3ccncc3)C2)C1,inactive
18,Cc1c(NC(=O)COC(=O)/C=C/c2cccc(F)c2)c(=O)n(-c2ccccc2)n1C,inactive
19,Cc1c(C(=O)Nc2cccc(Cl)c2)cn2c(nc3ccccc32)c1C#N,11.6 µM (active)
20,O=C(Nc1nnc(CCN2CCCCC2)s1)c1cccc(Cl)c1,inactive
21,CCOC(=O)c1c(C)oc2cc(Br)c(OCC(N)=O)cc12,inactive
22,CC(C(=O)NCCc1ccc(S(N)(=O)=O)cc1)N1C(=O)CC(C)(C)Sc2ccccc21 (centres undefined),inactive
23,Cc1cc(C)nc(S/C=C/C(=O)c2ccccc2)n1,2.59 µM (active)

row,SMILES,Potency
1,O=C(Nc1ccccc1Cl)N1CCC(CN2CCCC2)CC1,inactive
2,O=C(Nc1cccn(Cc2c(Cl)cccc2Cl)c1=O)c1ccc(Cl)cc1,inactive
3,Cc1cc(C)cc(NC(=O)N2CCC(NC(=O)c3ccc(F)cc3)CC2)c1,inactive
4,O=C(Nc1cc(C(F)(F)F)ccc1Cl)c1ccc2c(c1)CCN2S(=O)(=O)c1ccccc1,11.6 µM (active)
5,O=C(C1CCC1)N1CCN(c2ccccc2)CC1,inactive
6,Cc1ccc2nc(-c3ccccc3)cc(C(=O)O)c2c1,inactive
7,O=C(OCC(O)C(O)COC(=O)c1ccccc1)c1ccccc1 (centres undefined),inactive
8,CCc1ccc(-n2nnc(-c3nc(-c4ccccc4)no3)c2C)cc1,inactive
9,CC(C)Cc1ccc(-c2cc3nc(NCc4cccc(Cl)c4)ccn3n2)cc1,18.4 µM (active)
10,O=C(Nc1cccnc1)c1noc2c1CCCCC2,inactive
11,Cc1ccccc1NC(=O)CSc1nc2ccc(Nc3nc(N4CCOCC4)nc(N4CCOCC4)n3)cc2s1,14.6 µM (active)
12,CCOC(=O)c1c(NC(=O)COc2cc(C)ccc2C(C)C)sc(C)c1C,inactive
13,COc1ccc(S(=O)(=O)N(C)C[C@@H]2Oc3ccc(NS(=O)(=O)c4cn(C)cn4)cc3C(=O)N([C@@H](C)CO)C[C@@H]2C)cc1,inactive
14,CC(=O)N1CCc2cc(Br)cc(S(=O)(=O)CCC(=O)Nc3c(C)n(C)n(-c4ccccc4)c3=O)c21,inactive
15,CNCC(O)CN1CCN(c2ccccc2OC)CC1 (centres undefined),inactive
16,CC(=O)N/N=C/c1cc2c(cc1[N+](=O)[O-])OCO2,inactive
17,CC1=NNC(=O)C1CCC(=O)N/N=C\c1cccc(Cl)c1 (centres undefined),inactive
18,Cc1ccc(S(=O)(=O)N2CCC(C(=O)N[C@@H](C)C(=O)NCc3ccccc3)CC2)cc1,inactive
19,COCCCNc1nc2c(-c3cccc(C(F)(F)F)c3)nnn2c2ccccc12,inactive
20,Cc1cccc(N=Nc2c(O)[nH]c3ccc(F)cc23)c1,inactive
21,C=CCNC(=O)c1ccc(C)c(Br)c1,inactive
22,Cc1ccc(S(=O)(=O)N(C)C)cc1NC(=O)/C=C/c1cccs1,inactive
23,CCSc1nnc2c(n1)OC(c1ccc(OCC(=O)O)cc1)Nc1ccccc1-2 (centres undefined),inactive

row,SMILES,Potency
1,N[C@@H](Cc1ccccc1)C(=O)N1CCOCC1,inactive
2,CC(=O)c1c(OCC(=O)N(C)C2CCCCC2)ccc2c(C)cc(=O)oc12,inactive
3,O=C(COC(=O)C1CCCCC1)Nc1ccc([N+](=O)[O-])cc1,inactive
4,COc1ccc(CCNC(=O)c2ccc3c(c2)sc2nc(-c4ccc(C)cc4)cn23)cc1OC,5.17 µM (active)
5,COc1cccc(C(=O)NC(=O)Nc2nc(C)cc(C(F)(F)F)n2)c1,inactive
6,CC(=O)c1c(C)[nH]c(C(=O)CN2C(=O)NC(C)(C)C2=O)c1C,inactive
7,COc1cccc(CCNC(=O)COc2cccc3c2OC(C)(C)C3)c1,inactive
8,O=C(COc1ccccc1)OCc1cc(=O)n2nc(-c3cccs3)sc2n1,inactive
9,COc1cc(C(=O)N2CCN(C/C=C/c3ccccc3)CC2)cc(OC)c1C,29.1 µM (active)
10,CCOc1ccc(NS(=O)(=O)c2ccc(N)cc2)nn1,inactive
11,COc1ccccc1CN1CCCC(N2CCN(c3ccc(F)cc3)CC2)C1 (centres undefined),inactive
12,COc1ccccc1OCC(=O)OCn1c(SC)nnc(C)c1=O,inactive
13,O=C(COC(=O)c1ccc(F)cc1F)Nc1ncccn1,inactive
14,Cc1c(Cl)cnc(NC(=O)COC(=O)c2ccc(S(=O)(=O)NCc3ccco3)cc2)c1Cl,inactive
15,COc1ccc2[nH]c3c(C)c4cc[n+](C)cc4c(C)c3c2c1,0.259 µM (active)
16,Cc1ccc(Nc2nc(CSc3nnnn3-c3ccccc3)cc(=O)[nH]2)cc1,18.4 µM (active)
17,C[C@@H](NC(=O)[C@@H]1Cc2ccccc2CN1)C(=O)NC1CCCC1,inactive
18,Nc1nc2cc(Cl)ccc2n1N,inactive
19,O=CNc1cc(-c2ccc(C(=O)N3CCOCC3)cc2)cn2c(-c3ccc(F)cc3)cnc12,18.4 µM (active)
20,COc1ccc(CCNC(=O)c2cnc3sc(N4CCCCCC4)nn3c2=O)cc1OC,8.2 µM (active)
21,CCn1nccc1C(=O)Nc1ccc(S(=O)(=O)NC23CC4CC(CC(C4)C2)C3)cc1,16.4 µM (active)
22,CC1(C)C2CC[C@]3(C)C(CC=C4[C@@H]5C[C@@](C)(CO)CC[C@]5(C(=O)O)CC[C@]43C)[C@@]2(C)CC[C@@H]1O (some centres undefined),inactive
23,O=S(=O)(c1ccc(F)cc1)n1ccc(-c2cnc(-c3ccccc3)s2)n1,inactive
